Our source for the outcome values is PubChem BioAssay (Tox21).

Records with an inconclusive call do not appear. Active and inactive are the calls of the source. Calls follow the shape of the dose curve; as a rule, active = well fitted cell-killing curve with a large enough effect in the repeat runs; inconclusive = weak or mixed curves; inactive = no such curve, though single readings can be large or run the other way.

A short description of this test: qHTS assay to identify small molecule antagonists of the peroxisome proliferator-activated receptor delta (PPARd) signaling pathway - cell viability counter screen (AID 743213). Also: nearly all actives have a fitted effect of over 50% in size. As to conditions: PPARd-bla HEK293H viability, CellTiter-Glo luminescence, 17 h; series mostly up to 62 µM. The text has this:
U.S. Tox21 Program National Center for Advancing Translational Sciences [NCATS] NIH Chemical Genomics Center [NCGC] U.S. Environmental Protection Agency [EPA] National Institutes of Environmental Health Sciences [NIEHS] National Toxicology Program [NTP] U.S. Food and Drug Administration [FDA] Tox21 Assay Overview: The peroxisome proliferator-activated receptors (PPARs) are lipid-activated transcription factors of the nuclear receptor superfamily with three distinct subtypes namely PPAR alpha, PPAR delta (PPARd) and PPAR gamma. All these subtypes heterodimerizes with Retinoid X receptor (RXR) and have different physiological functions. […] To identify the compounds that inhibit PPAR-delta signaling, GeneBLAzer PPAR delta UAS-bla HEK293H cell line (Invitrogen, Carlsbad, CA, USA) containing a beta-lactamase reporter gene under the control of an Upstream Activator Sequence (UAS) was used to screen the Tox21 compound library. The cytotoxicity of the Tox21 compound library against the PPARd-bla cell line was tested in parallel by measuring the cell viability using CellTiter-Glo assay (Promega, Madison, WI) in the same wells.
Tox21 Assay Protocol Summary: PPARd-bla cells were dispensed at 3000 cells/5uL/well in 1536-well black wall/clear bottom plates using a Multidrop Combi (Thermo Fisher Scientific, Waltham, MA) dispenser. After the assay plates were incubated at 37 C and 5% CO2 for 5 h, 23 nL of compounds dissolved in DMSO, positive controls or DMSO only was transferred to the assay plate by a Pintool station (Kalypsys, San Diego, CA), followed by addition of 1ul L165041 (300 nM, final concentration in the wells). The assay plates were incubated at 37 C for 17 h, and then 1 uL of LiveBLAzerTM B/G FRET substrate was added using a Bioraptr Flying Reagent Dispenser (FRD) workstation (Beckman Coulter, Indianapolis, IN, USA). The assay plates were incubated at room temperature for 2 h and fluorescence intensity was measured by an Envision plate reader (PerkinElmer, Shelton, CT). For cell viability readout that measures cytotoxicity, 3 ul/well of CellTiter-Glo reagent was added into the assay plates using a Bioraptr FRD. After 30 min incubation at room temperature, the luminescence intensity in the plates was measured using a ViewLux plate reader (PerkinElmer).
With `O=C(O)CC(C(=O)O)C(CC(=O)O)C(=O)O` (stereo not given), the result was inactive. On to `CC1CCC2CC1C2(C)C` (stereo not given), for which the outcome was inactive. Turning to `O=C=NCCCCCCN=C=O`, the outcome was inactive. The value for `CCCSc1ccc2nc(NC(=O)OC)[nH]c2c1` was “inactive”. For the molecule `OCC(CO)(CBr)CBr`, the molecule was classed as inactive. Next, `O=P(OC(CCl)CCl)(OC(CCl)CCl)OC(CCl)CCl`: “inactive”.

Regarding `CC(=O)Nc1cccc(O)c1`, the call was inactive. For the molecule `CCC(O)OCCCOC` (stereo not given), the outcome was inactive.

For the molecule `Cc1cccnc1`, the outcome was inactive. As to `O=c1[nH]c(=O)n([C@H]2C[C@H](O)[C@@H](CO)O2)cc1Br`, the outcome was inactive.

In the case of `O=C(O)c1cc(=O)c2c(OCC(O)COc3cccc4oc(C(=O)O)cc(=O)c34)cccc2o1`, the result was inactive. As to `CC[C@H](C)C(=O)O[C@H]1C[C@@H](C)C=C2C=C[C@H](C)[C@H](CC[C@@H]3C[C@@H](O)CC(=O)O3)[C@H]21`, the molecule was called inactive. Consider `OC[C@H]1O[C@@](CO)(O[C@H]2O[C@H](CO)[C@@H](O)[C@H](O)[C@H]2O)[C@@H](O)[C@@H]1O`, for which the molecule was called inactive. For the molecule `C=C(C)C(=O)OCCOCCOCCOC(=O)C(=C)C`, the outcome was inactive. Turning to `O=C(OCCOCCOC(=O)c1ccccc1)c1ccccc1`, the outcome was inactive. Consider `O=C(O)c1ccc2c(c1)C(=O)OC2=O`, for which the molecule was classed as inactive.

`CCCCC(CC)COC(=O)CCCCC(=O)OCC(CC)CCCC` (stereo not given): the result was inactive. Regarding `C[Si](O[Si](C)(C)C)O[Si](C)(C)C`, the molecule was classed as inactive.

Regarding `CCc1cccc(C)c1N`, the outcome was inactive. Turning to `O=S1(=O)CC=CC1`, the outcome was inactive. Consider `Nc1cc([N+](=O)[O-])ccc1O`, for which the result was inactive. For the molecule `CC1=C(C)S(=O)(=O)CCS1(=O)=O`, the result was inactive. Consider `COc1ccc2cc([C@H](C)C(=O)O)ccc2c1`, for which the result was inactive. `COCCCOc1ccnc(CS(=O)c2nc3ccccc3[nH]2)c1C` (stereo not given): the outcome was inactive. Next, `CC(=O)Nc1ccccc1`: “inactive”; `CN(C)CCC(c1ccc(Cl)cc1)c1ccccn1` (stereo not given): “inactive”; `CCCCCC/C(C=O)=C\c1ccccc1`: “inactive”. The value for `C#C[C@]1(O)CC[C@H]2[C@@H]3CCC4=CC(=O)CC[C@@H]4[C@H]3CC[C@@]21C` was “inactive”; that for `C[C@H]1C[C@@H]2[C@H]([C@@H](O)C[C@@]3(C)[C@H]2CC[C@]3(O)C(=O)CO)[C@@]2(C)C=CC(=O)C=C12` was “inactive”; that for `C#CCN(C)Cc1ccccc1` was “inactive”.

For the molecule `c1ccc2scnc2c1`, the molecule was called inactive. On to `CCCCCCCCCCCCS`, for which the molecule was classed as inactive. `NNc1nncc2ccccc12`: the call was inactive. Turning to `O=C(O)[C@H](O)[C@@H](O)[C@H](O)[C@H](O)CO`, the outcome was inactive. As for `CCCCC(CC)CO` (stereo not given), the molecule was classed as inactive. For `O=[N+]([O-])c1ccc(/C=C/c2ccc([N+](=O)[O-])cc2S(=O)(=O)O)c(S(=O)(=O)O)c1`, the call was inactive. In the case of `CCCCCCCCCCCCc1ccccc1`, the result was inactive. For the molecule `C=CCNC(N)=S`, the outcome was inactive. For the molecule `CC(C)(N)CO`, the molecule was classed as inactive. The value for `FC(F)(F)c1ccc(Cl)c(Cl)c1` was “inactive”.
